Measured values: PubChem BioAssay AID1711 (National Center for Advancing Translational Sciences (NCATS), 2009)
Records with an inconclusive call do not appear. Active and inactive are the calls of the source. Calls come from the whole dose curve; as a rule, active = well fitted curve in the direction sought with a large enough effect; inconclusive = small, poorly fitted or top-dose-only effect, or another doubt; inactive = no such curve, though single readings can be large or run the other way.

Molecular target: Caspase-1 (Homo sapiens) (UniProt P29466)
Assay: Concentration-Response Counterscreen for Tau: Redox Active Inhibitors of Caspase-1
Settings: purified caspase-1, Ac-WEHD-AFC fluorescence kinetic; series mostly up to 40.6 µM; activity change, negative = inhibition: at the top concentration
Text: NIH Molecular Libraries Probe Production Network [MLPCN] NIH Chemical Genomics Center [NCGC] MLPCN Grant: X01 MH083262-01 Assay Provider: Carlo Ballatore, University of Pennsylvania NCGC Assay Overview: The microtubule-associated protein tau is an abundant protein in the axons of neurons that stabilizes microtubules. With its ability to modulate microtubule dynamics, tau contributes directly or indirectly, to key structural and regulatory cellular functions. Particularly important is the influence tau exerts on axonal transport, which allows signaling molecules, trophic factors and other essential cellular constituents to travel along the axons. Under pathological conditions, tau becomes sequestered into insoluble aggregates called neurofibrillary tangles. This phenomenon is believed to have pathological consequences by promoting axonal transport deficits that ultimately lead to synaptic dysfunction and neuronal loss. To examine the selectivity of tau fibrillization inhibitors, compounds were tested in an in vitro assay for caspase-1 activity. This assay is a counterscreen for tau fibrillization inhibitors to identify non-specific oxidizing agents; an active site cysteine in caspase-1 must remain in a reduced state and the enzyme is inactivated by oxidative compounds. Caspase-1 activity was monitored using a profluorescent substrate that upon enzymatic cleavage yields a fluorescent probe that is detectable at 405 nm excitation and 525 nm emission. Scheer, J. M., Wells, J. A., and Romanowski, M. J. (2005) Protein Expression and Purification 41, 148-153.
NCGC Assay Protocol Summary: Caspase-1, kindly provided by Dr. James Wells (University of California, San Francisco), was purified and assayed at 100 nM in buffer containing 50 mM HEPES pH 7.5, 50 mM KCl, 200 mM NaCl, and 0.1% CHAPS. Caspase-1 was dispensed at 3 uL/well into black solid 1536-well plates and incubated 5 min with various concentrations of test compound, with subsequent addition of 1 ul/well Ac-WEHD-AFC substrate (20 uM final concentration). Within 1 minute of substrate addition, fluorescence intensity (405 nm excitation and 525 nm emission) was measured on a ViewLux (PerkinElmer) every 30 s for 10 min. The first 3 minutes of fluorescence values were linear and used to calculate the slope of substrate conversion as a measure of enzyme activity.

Chain of Caspase-1 (Homo sapiens) (P29466 whole entry, looked up): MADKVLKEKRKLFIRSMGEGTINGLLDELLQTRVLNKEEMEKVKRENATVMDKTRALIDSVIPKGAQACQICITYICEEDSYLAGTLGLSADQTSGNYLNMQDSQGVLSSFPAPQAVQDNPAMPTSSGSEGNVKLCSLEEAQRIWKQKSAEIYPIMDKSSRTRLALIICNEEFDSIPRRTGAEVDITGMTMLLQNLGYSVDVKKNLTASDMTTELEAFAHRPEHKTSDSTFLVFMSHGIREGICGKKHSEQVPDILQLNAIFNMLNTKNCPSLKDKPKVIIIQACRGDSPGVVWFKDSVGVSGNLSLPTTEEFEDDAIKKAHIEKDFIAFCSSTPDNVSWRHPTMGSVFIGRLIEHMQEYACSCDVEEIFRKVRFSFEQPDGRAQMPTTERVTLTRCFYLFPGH

Structure (SMILES) | activity change, negative = inhibition | Potency
Nc1scc2c(C(=O)N3CCOCC3)nn(-c3ccccc3)c(=O)c12 | -10% (inactive) | –
CCOC(=O)c1nn(-c2ccc(OC)cc2)c(=O)c2c(N)scc12 | – | inactive
CCOC(=O)c1nn(-c2ccccc2)c(=O)c2c(NC(=O)c3ccccc3)scc12 | -8.05% (inactive) | –
Nc1cc(-c2ccccc2)c[nH]c1=O | – | 7.94 µM (active)
Nc1scc2c(CO)nn(-c3ccccc3)c(=O)c12 | -19.2% (inactive) | –
CCOC(=O)c1nn(-c2ccc(F)cc2)c(=O)c2c(N)scc12 | -19.8% (inactive) | –
CCOC(=O)c1nn(-c2ccc(Cl)c(Cl)c2)c(=O)c2c(N)scc12 | -2.84% (inactive) | –
CCOC(=O)c1nn(-c2ccc(C)c(C)c2)c(=O)c2c(N)scc12 | 1.88% (inactive) | –
CCOC(=O)c1nn(-c2ccc(C)cc2)c(=O)c2c(N)scc12 | -3.58% (inactive) | –
CCOC(=O)c1nn(-c2ccccc2)c(=O)c2c(NC(C)=O)scc12 | -13.9% (inactive) | –
CCOC(=O)c1nn(-c2cccc(C(F)(F)F)c2)c(=O)c2c(N)scc12 | -16.5% (inactive) | –
CCOC(=O)c1nn(-c2ccccc2)c(=O)c2c(N)scc12 | -11% (inactive) | –
CCOC(=O)c1nn(-c2ccccc2)c(=O)c2c(N)sc(C)c12 | -9.73% (inactive) | –
CC(=O)Nc1sc(C)c2cnn(-c3ccccc3)c(=O)c12 | -3.22% (inactive) | –
Nc1nn(-c2ccccc2)c(=O)c2c(N)scc12 | -11.3% (inactive) | –
COc1ncc(-c2ccccc2)cc1N | – | 15.8 µM (active)
Nc1scc2c(C(=O)O)nn(-c3ccccc3)c(=O)c12 | -14.5% (inactive) | –
CCOC(=O)c1ccc(-n2nc(C(=O)OCC)c3csc(N)c3c2=O)cc1 | -20.3% (inactive) | –
CCOC(=O)c1nn(-c2ccccc2F)c(=O)c2c(N)scc12 | 7.77% (inactive) | –
